Assay outcomes from PubChem.
Shown is part of a subset that was picked to be rich in hits.
p53 PUMA act – re-activators of the mutant p53 pathway; SW480 PUMA-promoter luciferase, p53 mutant reactivation; activation, % at 9.98 µM; 1.5% of 28,000 active; in the data active = activation above about 52%; inconclusive = no clear call, values can overlap the other calls
NOMO-1 viab – STK33 inhibitor candidate reducing NOMO-1 cell viability; NOMO-1 AML viability, CellTiter-Glo luminescence, 72 h; inhibition, % (test concentration not listed); 7.5% of 37,000 active; in the data active = inhibition above about 80%; inconclusive = no clear call, values can overlap the other calls
STK33 inh – inhibitors of human STK33 kinase; Q9BYT3; ADP-Glo luminescence, MBP substrate; inhibition, % at 12.5 µM; 0.44% of 27,000 active; in the data active = inhibition above about 20%; inconclusive = no clear call, values can overlap the other calls
Target sequence (Q9BYT3 whole entry, looked up): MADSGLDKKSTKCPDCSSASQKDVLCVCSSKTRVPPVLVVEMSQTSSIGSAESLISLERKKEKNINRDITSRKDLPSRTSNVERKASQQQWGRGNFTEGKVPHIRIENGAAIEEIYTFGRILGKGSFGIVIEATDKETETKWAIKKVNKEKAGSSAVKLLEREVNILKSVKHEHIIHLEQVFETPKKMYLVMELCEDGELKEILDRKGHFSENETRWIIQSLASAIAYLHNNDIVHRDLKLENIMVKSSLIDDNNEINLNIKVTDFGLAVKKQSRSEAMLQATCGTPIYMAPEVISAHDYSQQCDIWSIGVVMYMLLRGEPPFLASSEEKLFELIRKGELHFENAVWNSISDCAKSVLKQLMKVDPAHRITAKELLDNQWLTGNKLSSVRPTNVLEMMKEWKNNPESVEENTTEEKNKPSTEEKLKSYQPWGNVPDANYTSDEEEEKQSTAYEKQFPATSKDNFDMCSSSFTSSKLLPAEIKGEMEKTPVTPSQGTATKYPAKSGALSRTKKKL
MITF inhib – MITF inhibition | 0.28% of 37,000 active | inhibition, % (concentration not given with the values) | TRPM1 promoter luciferase, luminescence, 24 h | AID 2240; in the data active = inhibition above about 85%; inconclusive = no clear call, values can overlap the other calls; inactive = below about 68%;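 also: human melanocyte line stably carrying TRPM1 promoter luciferase reporter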
Active calls of the source: *; u = inconclusive; x = no result given.

SMILES	p53 PUMA act	NOMO-1 viab	STK33 inh	MITF inhib
C=CCn1c2ccccc2c2nnc(SCC(=O)c3ccc(C)cc3)nc21	1	30	-2	0
COC(=O)C[C@H]1C(C)(C)C(=O)[C@@H]2C[C@@]3(O)C4=CC(=O)O[C@@H](c5ccoc5)[C@]4(C)CCC3[C@@]1(C)C2=O (some centres not stated)	x	104*	1	-51
CCC1c2[nH]c3ccccc3c2CCN1C(=O)c1ccc(Cl)cc1 (configuration not stated)	x	84*	x	16
O=C(CC1(O)C(=O)N(Cc2cccc3ccccc23)c2ccccc21)c1ccc(F)cc1 (configuration not stated)	-10	84*	2	45
C=C[C@]1(C)C[C@H](O)[C@H]2C(=C)C(=O)O[C@@H]2[C@H]1C(=C)CO	7	53	-1	0
COc1cc(CC(C)C(C)Cc2ccc(O)c(OC)c2)ccc1O (configuration not stated)	x	121*	2	47
CC(Oc1ccc(Cl)cc1Cl)C(=O)Nc1cc(-c2nc3ccccc3o2)ccc1Cl (configuration not stated)	22	35	3	-12
O=C(COc1cc(O)c2c(=O)c3ccccc3oc2c1)c1ccc(Cl)cc1	-12	117*	1	32
Oc1ccc(/C=N/c2nccs2)cc1	x	-4	x	-17
Cc1sc2ncnc(NCCCN3CCOCC3)c2c1-c1ccccc1	0	19	0	-2
C[C@@H]1CN([C@@H](C)CO)C(=O)c2cc(NC(=O)Nc3ccc(C(F)(F)F)cc3)ccc2O[C@H]1CN(C)Cc1ccccc1	x	96*	3	-16
C[C@@H]1CN([C@@H](C)CO)C(=O)c2cccc(NC(=O)Nc3ccc(C(F)(F)F)cc3)c2O[C@@H]1CN(C)CC1CCCCC1	x	95*	x	-1
Cc1ccc(OCC(=O)Nc2ccc3oc(-c4ccccc4C)nc3c2)cc1C	43	0	4	-82
C/C=C(\C(C)=N\O)c1ccccc1	x	-10	x	8
C[C@@H]1CCCCO[C@@H](CN(C)Cc2ccc(Cl)c(Cl)c2)[C@@H](C)CN([C@H](C)CO)C(=O)c2cc(NC(=O)c3ccccc3)ccc2O1	x	122*	4	31
O=C1CC(c2ccccc2)Oc2ccc(Cl)cc21 (configuration not stated)	x	115*	1	-16
C[C@H](CO)N1C[C@H](C)[C@@H](CN(C)Cc2ccc(-c3ccccc3)cc2)Oc2ccc(NS(=O)(=O)c3ccc(F)cc3)cc2C1=O	x	22	x	18
C[C@@H]1CN([C@H](C)CO)C(=O)c2cc(NC(=O)Nc3ccc(C(F)(F)F)cc3)ccc2O[C@@H]1CN(C)Cc1ccccc1	x	89*	x	-5
C[C@@H]1CN([C@H](C)CO)C(=O)c2cc(NC(=O)Cc3cn(C)c4ccccc34)ccc2O[C@H]1CN(C)Cc1ccc(-c2ccccc2)cc1	-14	96*	x	21
NC(=O)CN1C(=O)C(O)(CC(=O)c2ccncc2)c2ccccc21 (configuration not stated)	16	-4	-1	15
C[C@H]1CN([C@@H](C)CO)C(=O)c2cc(NC(=O)Nc3ccc4c(c3)OCO4)ccc2O[C@H]1CN(C)Cc1ccc(Cl)c(Cl)c1	x	-2	0	-2
CC(C)Sc1nc2sc3c(c2c2nnc(SCC(=O)c4ccccc4)n12)CCCC3	-6	x	2	x
COc1ccc([Si](C)(C)[C@@H]2[C@@H](CCn3cc(CCO)nn3)O[C@]3(C(=O)N(Cc4ccc(N5CCC5=O)cc4)c4ccccc43)[C@H]2C)cc1	x	x	22*	x
C[C@@H]1CCCCO[C@H](CN(C)Cc2ccc(Cl)c(Cl)c2)[C@@H](C)CN([C@H](C)CO)C(=O)c2cc(NC(=O)Nc3ccc(F)cc3)ccc2O1	x	126*	3	27
C[C@H]1CN([C@@H](C)CO)C(=O)c2cccc(NC(=O)Nc3ccc(F)cc3)c2O[C@H]1CN(C)Cc1ccc(C(F)(F)F)cc1	-13	61	x	14
SMILES	p53 PUMA act	NOMO-1 viab	STK33 inh	MITF inhib
C[C@H](CO)N1C[C@H](C)[C@H](CN(C)S(=O)(=O)c2ccc(Cl)cc2)Oc2ccc(NC(=O)Nc3ccc(C(F)(F)F)cc3)cc2CC1=O	x	134*	0	50
Cc1ccnc(SCC(=O)Nc2cccc(Cl)c2)n1	-1	8	-1	-15
C[C@H]1CN([C@@H](C)CO)C(=O)Cc2cc(N(C)C)ccc2O[C@H]1CN(C)Cc1ccc(C(=O)Nc2ccccc2N)cc1	x	141*	x	31
Cc1noc(C)c1S(=O)(=O)Nc1cccc2c1O[C@@H](CN(C)Cc1ccc(C(=O)Nc3ccccc3N)cc1)[C@@H](C)CN([C@H](C)CO)C2=O	x	83*	x	11
C[C@@H]1CN([C@H](C)CO)C(=O)Cc2cc(NS(=O)(=O)c3ccccc3)ccc2O[C@H]1CN(C)Cc1ccc(Cl)c(Cl)c1	6	111*	8	23
O=C(CCc1ccc(O)cc1)CC(O)CCc1ccc(O)c(O)c1 (configuration not stated)	16	85*	0	11
COc1ccc(NC(=O)Nc2cccc3c2O[C@@H](CN(C)Cc2ccc(-c4ccccc4)cc2)[C@H](C)CN([C@@H](C)CO)C3=O)cc1	x	18	x	1
COc1ccc(C(=O)Nc2sc3c(c2C(=O)Nc2cccc(OC)c2)CCC3)cc1	71*	11	2	-47
C[C@H]1CN([C@@H](C)CO)C(=O)Cc2cc(NC(=O)Nc3ccc(F)cc3)ccc2O[C@@H]1CN(C)S(=O)(=O)c1ccc(F)cc1	x	25	-2	-11
C[C@@H]1CN([C@@H](C)CO)C(=O)c2cccc(NC(=O)c3nc4ccccc4s3)c2O[C@H]1CN(C)Cc1ccc(C(=O)Nc2ccccc2N)cc1	x	118*	x	23
COc1ccc(C#Cc2ccc3c(c2)[C@]2(C(=O)N3)[C@H](C(=O)O)[C@H]3C(=O)O[C@H](c4ccccc4)[C@H](c4ccccc4)N3[C@@H]2c2ccc(O)cc2)cc1	x	x	18	x
CNC(=S)N(Cc1ccco1)C1CC(=O)N(c2ccc(C(=O)OC)cc2)C1=O (configuration not stated)	7	24	-2	11
CCOc1ccccc1-c1nnc(SCC(=O)Nc2ccc(I)cc2)o1	-21	119*	-1	26
COc1ccc(C)cc1NC(=O)CN(c1ccc(I)cc1)S(C)(=O)=O	-9	26	-7	5
C[C@@H]1CN([C@@H](C)CO)C(=O)c2cc(NC(=O)Cc3cn(C)c4ccccc34)ccc2O[C@H]1CN(C)Cc1ccncc1	x	109*	x	17
C=C1CCC2C(C)(CO)CCCC2(C)C1CC/C(C)=C/C(=O)O (configuration not stated)	0	x	-7	x
COc1ccc(CN(C)C[C@@H]2Oc3ccc(NC(=O)Nc4ccc(C(F)(F)F)cc4)cc3C(=O)N([C@@H](C)CO)C[C@H]2C)cc1	-27	117*	x	-13
C[C@H](CO)N1C[C@H](C)[C@H](CN(C)Cc2ccc(C(F)(F)F)cc2)Oc2c(NC(=O)c3ccc(-c4nccs4)cc3)cccc2C1=O	x	98*	x	63
Cc1cccc(-c2nnc(SCC(=O)Nc3ccc(Br)cc3F)o2)c1	80*	3	-2	-58
